Measured values: the supplement of paper PMC11732987, “Enantioselective OTUD7B fragment discovery through chemoproteomics screening and high-throughput optimisation” (Communications Chemistry, 2025)

How the values were obtained:
Assay in all cases: log2 ratio of Biotin-Ahx-Ub-VS probe labelling (fragment/DMSO); higher = less target engagement (more negative = stronger competition), active = hit call of the paper (q ≤ 0.05, log2 ratio ≤ -1)
Details in all cases: compound concentration: 200 uM; treatment time: 3 h
OTUD6B = target: T1, OTUD6B (UniProt Q8N6M0)
T1 sequence (whole entry): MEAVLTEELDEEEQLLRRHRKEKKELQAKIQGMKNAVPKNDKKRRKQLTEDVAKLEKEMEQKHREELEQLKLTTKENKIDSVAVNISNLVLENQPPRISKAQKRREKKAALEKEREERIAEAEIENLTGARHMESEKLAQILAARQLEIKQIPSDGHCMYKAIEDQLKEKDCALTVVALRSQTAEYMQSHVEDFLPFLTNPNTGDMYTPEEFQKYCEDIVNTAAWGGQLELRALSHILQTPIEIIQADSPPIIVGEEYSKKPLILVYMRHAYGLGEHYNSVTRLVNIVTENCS
Method in brief: (§1)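 Each value is an average log2 ratio of fragment to vehicle, tested by unpaired t-test. The underlying Spectronaut label-free quantities were global-median-normalised, and only proteins with ≥2 unique peptides were included. Triplicate HEK293T lysate samples (495 µg) were exposed to fragment at 200 µM or vehicle for 3 h, then to Biotin-Ahx-Ub-VS at 0.5 µM final for 1 h, before NeutrAvidin enrichment of labelled DUBs, LysC and trypsin digestion, and diaPASEF LC-MS/MS.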

OTUD7B = target: T2, OTUD7B (UniProt Q6GQQ9)
T2 sequence (whole entry): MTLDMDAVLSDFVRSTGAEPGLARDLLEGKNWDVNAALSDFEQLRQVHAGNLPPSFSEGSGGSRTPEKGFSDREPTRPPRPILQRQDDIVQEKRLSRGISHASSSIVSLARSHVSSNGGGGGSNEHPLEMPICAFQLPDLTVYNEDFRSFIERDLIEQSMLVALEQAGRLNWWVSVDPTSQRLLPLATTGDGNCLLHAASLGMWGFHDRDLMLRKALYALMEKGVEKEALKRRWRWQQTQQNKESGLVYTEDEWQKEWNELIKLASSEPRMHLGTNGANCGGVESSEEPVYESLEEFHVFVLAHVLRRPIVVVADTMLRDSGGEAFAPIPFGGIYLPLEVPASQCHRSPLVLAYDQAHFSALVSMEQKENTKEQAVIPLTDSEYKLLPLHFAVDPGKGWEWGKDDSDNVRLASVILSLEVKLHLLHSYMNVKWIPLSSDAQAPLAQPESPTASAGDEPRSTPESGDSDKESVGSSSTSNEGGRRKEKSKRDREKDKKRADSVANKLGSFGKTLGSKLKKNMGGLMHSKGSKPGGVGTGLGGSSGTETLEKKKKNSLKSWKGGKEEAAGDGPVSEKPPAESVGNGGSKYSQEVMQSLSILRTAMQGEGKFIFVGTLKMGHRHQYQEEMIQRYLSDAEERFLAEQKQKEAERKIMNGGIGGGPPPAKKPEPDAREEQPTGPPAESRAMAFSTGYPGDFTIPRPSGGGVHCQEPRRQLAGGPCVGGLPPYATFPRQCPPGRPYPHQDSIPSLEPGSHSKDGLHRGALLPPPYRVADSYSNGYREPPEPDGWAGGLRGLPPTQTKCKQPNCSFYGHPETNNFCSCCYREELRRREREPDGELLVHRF
Method in brief: as §1

PRPF8 = PRPF8 (UniProt Q6P2Q9)
Method in brief: as §1

PSMD7 = target: T3, PSMD7 (UniProt P51665)
T3 sequence (whole entry): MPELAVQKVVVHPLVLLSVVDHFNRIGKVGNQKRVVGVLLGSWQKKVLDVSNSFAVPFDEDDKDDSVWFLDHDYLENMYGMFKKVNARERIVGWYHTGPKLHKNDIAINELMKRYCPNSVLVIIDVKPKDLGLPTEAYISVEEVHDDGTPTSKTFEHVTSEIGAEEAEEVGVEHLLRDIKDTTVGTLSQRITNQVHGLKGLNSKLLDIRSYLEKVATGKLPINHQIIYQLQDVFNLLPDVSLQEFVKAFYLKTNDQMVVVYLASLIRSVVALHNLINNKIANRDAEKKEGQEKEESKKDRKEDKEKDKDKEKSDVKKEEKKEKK
Method in brief: as §1

UCHL1 = UCHL1 (UniProt P09936)
Method in brief: as §1

UCHL3 = target: T4, UCHL3 (UniProt P15374)
T4 sequence (whole entry): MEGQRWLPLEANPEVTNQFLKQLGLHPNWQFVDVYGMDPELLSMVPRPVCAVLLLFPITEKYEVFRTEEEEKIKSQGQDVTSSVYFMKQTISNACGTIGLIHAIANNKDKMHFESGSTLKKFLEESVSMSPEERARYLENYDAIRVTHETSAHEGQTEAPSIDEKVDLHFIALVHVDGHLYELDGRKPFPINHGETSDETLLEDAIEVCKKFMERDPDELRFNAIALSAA
Method in brief: as §1

UCHL5 = target: T5, UCHL5 (UniProt Q9Y5K5)
T5 sequence (whole entry): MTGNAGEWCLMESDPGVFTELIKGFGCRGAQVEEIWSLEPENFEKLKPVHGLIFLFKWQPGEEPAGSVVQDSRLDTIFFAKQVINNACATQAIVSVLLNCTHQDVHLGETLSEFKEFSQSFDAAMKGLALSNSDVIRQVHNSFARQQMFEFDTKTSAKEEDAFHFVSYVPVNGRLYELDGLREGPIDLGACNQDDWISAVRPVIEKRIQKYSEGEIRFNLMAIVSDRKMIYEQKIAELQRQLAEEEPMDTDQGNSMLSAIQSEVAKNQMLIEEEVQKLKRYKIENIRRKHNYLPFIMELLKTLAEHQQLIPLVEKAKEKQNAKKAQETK
Method in brief: as §1

USP10 = USP10 (UniProt Q14694)
Method in brief: as §1

USP15 = target: T6, USP15 (UniProt Q9Y4E8)
T6 sequence (whole entry): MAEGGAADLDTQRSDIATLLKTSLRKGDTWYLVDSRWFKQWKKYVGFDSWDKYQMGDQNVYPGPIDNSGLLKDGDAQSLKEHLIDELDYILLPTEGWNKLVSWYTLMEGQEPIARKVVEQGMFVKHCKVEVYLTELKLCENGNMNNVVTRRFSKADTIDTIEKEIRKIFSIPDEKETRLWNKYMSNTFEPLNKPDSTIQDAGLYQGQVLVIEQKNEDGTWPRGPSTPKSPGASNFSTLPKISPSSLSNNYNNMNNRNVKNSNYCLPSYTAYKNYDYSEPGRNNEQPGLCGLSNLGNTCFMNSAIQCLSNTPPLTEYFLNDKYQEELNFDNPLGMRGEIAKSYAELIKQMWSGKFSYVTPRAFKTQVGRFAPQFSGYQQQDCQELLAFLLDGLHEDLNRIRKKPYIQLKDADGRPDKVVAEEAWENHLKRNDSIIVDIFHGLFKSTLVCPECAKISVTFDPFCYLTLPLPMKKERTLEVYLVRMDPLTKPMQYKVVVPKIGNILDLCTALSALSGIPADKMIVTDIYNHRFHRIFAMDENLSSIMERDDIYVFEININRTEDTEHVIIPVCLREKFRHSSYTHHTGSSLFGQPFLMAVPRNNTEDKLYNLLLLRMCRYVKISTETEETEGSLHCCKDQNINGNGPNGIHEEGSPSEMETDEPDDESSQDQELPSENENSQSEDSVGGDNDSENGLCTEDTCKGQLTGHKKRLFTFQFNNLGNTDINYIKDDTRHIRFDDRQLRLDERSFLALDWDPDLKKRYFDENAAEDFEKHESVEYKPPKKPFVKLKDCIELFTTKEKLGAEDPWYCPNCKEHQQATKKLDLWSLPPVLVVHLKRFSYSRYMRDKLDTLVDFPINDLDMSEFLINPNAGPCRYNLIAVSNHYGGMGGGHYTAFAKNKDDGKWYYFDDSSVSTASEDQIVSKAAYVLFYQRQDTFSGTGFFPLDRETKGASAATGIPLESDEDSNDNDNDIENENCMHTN
Method in brief: as §1

USP16 = USP16 (UniProt Q9Y5T5)
Method in brief: as §1

Measured: log2 ratio of Biotin-Ahx-Ub-VS probe labelling

Sequence of USP10 (Q14694 whole entry): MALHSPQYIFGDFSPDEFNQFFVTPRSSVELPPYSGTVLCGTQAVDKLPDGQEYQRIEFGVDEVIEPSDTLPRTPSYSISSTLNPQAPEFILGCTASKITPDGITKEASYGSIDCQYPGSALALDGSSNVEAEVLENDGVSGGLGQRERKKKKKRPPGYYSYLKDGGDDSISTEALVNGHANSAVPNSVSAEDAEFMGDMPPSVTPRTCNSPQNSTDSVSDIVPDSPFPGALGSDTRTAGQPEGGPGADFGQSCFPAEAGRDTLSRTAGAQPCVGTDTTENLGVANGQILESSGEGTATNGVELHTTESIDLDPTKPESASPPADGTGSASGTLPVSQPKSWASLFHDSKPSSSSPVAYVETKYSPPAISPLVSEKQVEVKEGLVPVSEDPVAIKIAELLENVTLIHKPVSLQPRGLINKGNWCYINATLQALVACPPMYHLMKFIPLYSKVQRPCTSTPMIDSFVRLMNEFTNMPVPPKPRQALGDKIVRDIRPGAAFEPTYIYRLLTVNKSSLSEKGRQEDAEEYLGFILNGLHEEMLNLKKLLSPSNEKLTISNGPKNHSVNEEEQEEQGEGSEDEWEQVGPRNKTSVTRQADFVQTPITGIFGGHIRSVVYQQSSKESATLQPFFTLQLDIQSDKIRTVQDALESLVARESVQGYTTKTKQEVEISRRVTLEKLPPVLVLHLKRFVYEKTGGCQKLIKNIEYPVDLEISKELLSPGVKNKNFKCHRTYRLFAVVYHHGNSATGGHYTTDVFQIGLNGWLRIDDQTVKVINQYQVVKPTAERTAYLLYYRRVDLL
Sequence of USP16 (Q9Y5T5 whole entry, looked up): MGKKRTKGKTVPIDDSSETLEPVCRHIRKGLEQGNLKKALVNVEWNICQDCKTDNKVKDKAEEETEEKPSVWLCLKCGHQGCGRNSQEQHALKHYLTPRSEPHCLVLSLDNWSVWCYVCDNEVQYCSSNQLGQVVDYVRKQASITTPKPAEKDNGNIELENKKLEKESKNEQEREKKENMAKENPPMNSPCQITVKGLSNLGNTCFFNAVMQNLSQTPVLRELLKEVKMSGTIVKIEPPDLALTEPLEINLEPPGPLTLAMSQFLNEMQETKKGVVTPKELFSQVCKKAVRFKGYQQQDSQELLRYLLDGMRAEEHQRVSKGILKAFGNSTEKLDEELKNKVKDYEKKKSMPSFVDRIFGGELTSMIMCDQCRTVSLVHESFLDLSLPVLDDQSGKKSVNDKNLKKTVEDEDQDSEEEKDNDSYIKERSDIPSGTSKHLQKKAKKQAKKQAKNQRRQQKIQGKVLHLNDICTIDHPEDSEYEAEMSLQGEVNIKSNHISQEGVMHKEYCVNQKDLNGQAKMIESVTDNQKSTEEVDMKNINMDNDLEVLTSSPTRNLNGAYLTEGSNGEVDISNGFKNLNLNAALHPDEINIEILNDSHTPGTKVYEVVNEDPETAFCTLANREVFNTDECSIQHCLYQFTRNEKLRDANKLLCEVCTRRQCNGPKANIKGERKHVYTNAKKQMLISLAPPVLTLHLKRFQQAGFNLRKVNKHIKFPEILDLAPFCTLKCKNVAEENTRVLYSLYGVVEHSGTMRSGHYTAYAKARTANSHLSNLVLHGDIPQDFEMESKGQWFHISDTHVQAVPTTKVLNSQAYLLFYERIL
Sequence of UCHL1 (P09936 whole entry, looked up): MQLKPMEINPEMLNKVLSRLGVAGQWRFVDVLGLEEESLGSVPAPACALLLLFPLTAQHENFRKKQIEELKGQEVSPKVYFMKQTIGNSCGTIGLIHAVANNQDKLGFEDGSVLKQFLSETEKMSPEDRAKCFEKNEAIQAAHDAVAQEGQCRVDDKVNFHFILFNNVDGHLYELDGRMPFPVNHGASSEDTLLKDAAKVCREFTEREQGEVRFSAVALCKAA

O=C(CCl)N1c2ccccc2NC(=O)C12CCCC2
inactive: OTUD6B -0.0738 | OTUD7B -0.0903 | PRPF8 -0.16 | PSMD7 0.0949 | UCHL1 -0.493 | UCHL3 0.749 | UCHL5 -0.148 | USP10 -0.393 | USP15 0.113 | USP16 0.103
